Data published in PubChem BioAssay (NCATS).
Results filed as inconclusive are left out. The source made the active and inactive calls. Calls come from the whole dose curve; as a rule, active = well fitted cell-killing curve with a large enough effect; inconclusive = small, poorly fitted or top-dose-only effect; inactive = no such curve, though single readings can be large or run the other way.

Experiment: qHTS of pediatric cancer cell lines to identify multiple opportunities for drug repurposing: Primary screen for SJ-GBM2 cells (AID 1347091)
Settings: SJ-GBM2 viability, CellTiter-Glo luminescence, 48 h; series mostly up to 46 µM; activity change, negative = cytotoxic: at the top concentration
Text: Drug repurposing or repositioning has been offered as a strategy for drug development in oncology programs. This approach has special potential for childhood cancers and other rare or orphan diseases, where the expected return on new drug development has been a disincentive to pharmaceuticals.
In this project we exploit the poly-pharmacology of drugs to discover new indications via phenotypic screening of a panel of 19 well-characterized cell lines derived from solid tumors seen in children and adolescents. The goal is to identify approved drugs with previously unrecognized anticancer properties that has the potential to reveal new mechanisms and biological processes involved in carcinogenesis or drug resistance. We employed a titration-based paradigm (quantitative high-throughput screening or qHTS), where all compounds were tested at multiple concentrations for their effect on cell viability. Concentration-response curves (CRCs) were derived directly from the primary screen, and both potency and efficacy values were used to identify compounds with robust bioactivity profiles. We screened the NIH Chemical Genomics Center (NCGC) Pharmaceutical Collection (NPC) and Mechanism Interrogation Plate (MIPE) small molecule collections of approved and investigational compounds against these cell lines; and measured metabolically active cells after 48 hours of compound treatment as a proxy for cell viability.
Assay Submitter: Nathalia J. Martinez, National Center for Advancing Translational Sciences, National Institutes of Health, Rockville, MD, USA; email: natalia.martinez@nih.gov
[1] Shen, M et al. Quantitative high-throughput phenotypic screening of pediatric cancer cell lines identifies multiple opportunities for drug repurposing. Oncotarget 2017 Dec 19;9(4):4758-4772. PMID 29435139.
The cells were obtained from University of North Carolina (UNC), Pediatric Preclinical Testing Program (PPT), and Coriell Institute (CI).
qHTS cell viability assay:
Cells were assayed in growth media at a density of 500-1,000 cells/well. Five microliters of cells were dispensed into 1,536-well, white, solid-bottom, TC-treated plates (Greiner Bio One) using a multidrop dispenser and incubated at 37 degrees C, 5% CO2, under a humidified atmosphere for 5 hours. Twenty-three nanoliters of compounds and controls (neutral control DMSO or positive control bortezomib at final concentration of 2.3 µM) were subsequently transferred by Kalypsys pintool. For primary screens, the MIPE collection was tested at 11-point dilutions (final concentrations range from 0.78 nM to 46 µM) and the NPC collection at 8-point dilutions (final concentrations range from 0.59 nM to 46 µM). Compounds tested in follow-up screens were assayed at 11-point dilutions. Cells were incubated for 48 hours, followed by addition of 3 uL of CellTiter-Glo (Promega). After a 15 min incubation at room temperature, samples were analyzed for luminescence intensity using a ViewLux High-throughput CCD imager equipped with clear filters.
Potency is the fitted concentration of half-maximal effect.

SMILES | Potency | activity change, negative = cytotoxic
CC(C)c1cc(C(=O)N2Cc3ccc(CN4CCN(C)CC4)cc3C2)c(O)cc1O | 372 nM (active) | –
Cc1coc2c1C(=O)C(=O)c1c-2ccc2c1CCCC2(C)C | 5900 nM (active) | –
COc1cc2c(Oc3ccc(NC(=O)C4(C(=O)Nc5ccc(F)cc5)CC4)cc3F)ccnc2cc1OCCCN1CCOCC1 | 11.8 nM (active) | –
CNC(=O)c1ccc(N2C(=S)N(c3cnc(C#N)c(C(F)(F)F)c3)C(=O)C23CCC3)cc1F | 7430 nM (active) | –
Fc1cc(-c2cccc3ncc(-c4cnn(C5CCNCC5)c4)nc23)cc(F)c1CN1CCOCC1 | 16600 nM (active) | –
Cn1c(CNc2ccc(C(=N)N)cc2)nc2cc(C(=O)N(CCC(=O)O)c3ccccn3)ccc21 | – | 8.92% [at 16.1 µM] (inactive)
COc1ccc(-c2cc3c(C)nc(N)nc3n(C3CCC(OCCO)CC3)c2=O)cn1 (stereo not given) | 23.5 nM (active) | –
COC(=O)Nc1nc2ccc(C(=O)c3ccc(F)cc3)cc2[nH]1 | 526 nM (active) | –
O=C(O)[C@H](Cc1c[nH]c2ccccc12)N1C(=O)c2ccccc2C1=O | – | 16.4% [at 92.7 µM] (inactive)
CN1c2cc(O)c(N=NC(N)=O)cc2CC1S(=O)(=O)O (stereo not given) | – | 10% (inactive)
COC(=O)Nc1ccc(-c2nc(N3CCOCC3)c3cnn(C4CCN(Cc5cccnc5)CC4)c3n2)cc1 | 743 nM (active) | –
COc1ccc(C(=O)CC2(O)C(=O)Nc3c(Cl)ccc(Cl)c32)cc1 (stereo not given) | 1180 nM (active) | –
O=c1c2ccccc2nc2n1CCc1c-2[nH]c2ccccc12 | – | -15.8% (inactive)
O=C(O)CCCc1c[nH]c2ccccc12 | – | -14.9% (inactive)
O=C(O)CO.[NH2-].[NH2-].[Pt+2] | – | -1.91% (inactive)
O=C(O)c1ccc2c(c1)nc(Nc1cccc(Cl)c1)c1ccncc12 | 7430 nM (active) | –
COc1cccc2nc(-c3cccs3)nc(NN3C(=O)C=C(C)C3=O)c12 | 935 nM (active) | –
C[C@@H](Oc1cc(-c2cnn(C3CCNCC3)c2)cnc1N)c1c(Cl)ccc(F)c1Cl | 74.3 nM (active) | –
CNC(=O)c1ccccc1Nc1nc(Nc2ccc(N3CCOCC3)cc2OC)ncc1Cl | 2350 nM (active) | –
COc1c(N2C[C@@H]3CCCN[C@H]3C2)c(F)cc2c(=O)c(C(=O)O)cn(C3CC3)c12 | – | 1.55% (inactive)

SMILES | Potency | activity change, negative = cytotoxic
Cc1cc(CN2CCN(c3c(Br)cnc4nc(-c5ccc(N6CCN(C)CC6)cc5)[nH]c34)CC2)no1 | 5900 nM (active) | –
C1=CCOCc2cc(ccc2OCCN2CCCC2)Nc2nccc(n2)-c2cccc(c2)OCC1 | 3720 nM (active) | –
COCCOc1ccc2c(c1)ncn2-c1ccc2cccc(N3CCC(N)CC3)c2n1 | 11800 nM (active) | –
Nc1ccn([C@@H]2CS[C@H](CO)O2)c(=O)n1 | – | 8.35% [at 92.7 µM] (inactive)
CNC(=O)c1cc(Oc2ccc(NC(=O)Nc3cc(C(C)(C)C)nn3-c3ccc4ncccc4c3)c(F)c2)ccn1 | 1320 nM (active) | –
CC[C@H](CO)Nc1nc(NCc2ccccc2)c2ncn(C(C)C)c2n1 | 16600 nM (active) | –
Clc1ccc2ncc(-c3cccc(NC4CNC4)n3)n2c1 | 11800 nM (active) | –
Nc1ccc(S(=O)(=O)Nc2ncccn2)cc1 | – | 24.6% (inactive)
OCc1ccc(-c2ccc(-c3ccc(CO)s3)o2)s1 | 16600 nM (active) | –
CC(NCc1ccc2c(c1)nc(NC(=O)c1ccc(-c3cn[nH]c3)s1)n2CC(C)(C)O)C(C)(C)C (stereo not given) | 296 nM (active) | –
O=C(O)Cn1nnc(-c2cc(N3CCC(Oc4cc(F)ccc4Br)CC3)no2)n1 | 469 nM (active) | –
CC(=O)OCCN1C(=O)c2c(C)nc3ccc(S(=O)(=O)N4CCOCC4)cc3c2C1=O | – | 17.4% (inactive)
O=C(C=Cc1cccnc1)NCCCCC1CCN(C(=O)c2ccccc2)CC1 | 16.6 nM (active) | –
COc1ccc(F)c(F)c1C(=O)c1cnc(NC2CCN(S(C)(=O)=O)CC2)nc1N | 743 nM (active) | –
Nc1ccccc1NC(=O)c1ccc(CNc2nccc(-c3cccnc3)n2)cc1 | 2350 nM (active) | –
CC[C@@H]1C(=O)N(C)c2cnc(Nc3ccc(C(=O)NC4CCC(N5CCN(CC6CC6)CC5)CC4)cc3OC)nc2N1C(C)C (stereo not given in full) | 74.3 nM (active) | –
Nc1nc(-c2nn(Cc3ccccc3F)c3ncccc23)nc(N)c1N1CCOCC1 | – | -12.8% (inactive)
Nc1nccc(Oc2ccc(NC(=O)c3c[nH]cc(-c4ccc(F)cc4)c3=O)cc2F)c1Cl | 132 nM (active) | –
CCc1c2c(nc3ccc(O)cc13)-c1cc3c(c(=O)n1C2)COC(=O)[C@]3(O)CC | 6.6 nM (active) | –
COC(=O)C[C@](O)(CCCC(C)(C)O)C(=O)O[C@@H]1C(OC)=C[C@]23CCCN2CCc2cc4c(cc2[C@H]13)OCO4 | – | 16.1% (inactive)
